Compound activity from PubChem BioAssay.
A selection: hits, their analogues and other compounds. The true share with any hit is near 12%.
MARV entry inh – Marburg virus entry inhibition | Marburg virus pseudotyped entry inhibition, cell reporter | 300,000 compounds, 1.8% hits | Potency, µM (doses to about 37.8 µM), for the others: top-dose activity change, negative = inhibition, usual class: inhibitors; calls by dose curve; tested in HEK293 cells; further: potency means the concentration at half of the fitted maximal effect; on the % scale 0 is the no-effect control and ±100 the full control effect
CHX counter – counter-screen hit for Shiga toxin inhibitors, cycloheximide; max response, %; 300,000 compounds, 12% hits; cell reporter, cycloheximide protein synthesis inhibition counterscreen; in the data active means max response mostly above about 13%, no sharp cut-off; inactive means mostly below about 14%; further: read at 38.3 µM for the half of the compounds with a filed dose; 0% is about no effect
LASV entry inh – inhibitors of Lassa virus binding or cell entry | 300,000 compounds, 1.2% hits | Potency, µM (doses to about 37.9 µM), for inactives: at the highest dose activity change, negative = inhibition, most hits filed as inhibitors | AID 540256 | Lassa virus pseudotype entry inhibition, cell reporter; calls by dose curve; tested in HEK293 cells; further: potency means the concentration at half of the fitted maximal effect; on the % scale 0 is the no-effect control and ±100 the full control effect; nearly all actives have a fitted effect of over 50% in size
Shiga toxin inh – blocks Shiga toxin action in Vero cells. Vero cells, Shiga toxin protein synthesis inhibition reporter. AID 2315. 290,000 compounds, 9.2% hits. inhibition, % at 38.7 µM; in the data active means inhibition mostly above about 28%, no sharp cut-off; inactive means mostly below about 43%; further: 0% is about no effect
* hit, by the source's call; ? = inconclusive; / = not tested or not shown; [ ] = dose if it differs, or a comment.

SMILES | MARV entry inh | CHX counter | LASV entry inh | Shiga toxin inh
O=C(Nc1cccc2ccccc12)OCc1ccccc1 | ? | / | 2.8%[46.1 µM] | /
O=C(NCCc1csc(-c2ccc(F)cc2)n1)C(=O)Nc1ccc(Cl)cc1 | / | / | -2.9%[46.1 µM] | /
c1ccc(-c2ncc3ccccn23)cc1 | 12.0%[46.1 µM] | 15.4* | 11.1% | 59.5
CCOC(=O)/C(C#N)=C/c1ccc(N2CCN(C)CC2)cc1 | ? | 28.8* | 19.7% | 22.9
CCc1ccc(NS(=O)(=O)c2ccc(C(=O)N(C)C)s2)cc1 | / | / | -27.2%[46.1 µM] | /
C=CC[C@@H]1C=C[C@H](ON=C2c3cc(OC)ccc3O[C@H](c3cccc(OC)c3)[C@@H]2O)[C@H](CO)O1 | -4.8%[14.2 µM] | / | / | /
CCOC(=O)c1ccc(NC(=O)CN2Cc3ccccc3C2=O)cc1 | / | / | -23.8%[46.1 µM] | /
O=C(Cn1cc(S(=O)(=O)N2CCN(c3ccccc3F)CC2)c2ccccc2c1=O)Nc1cccc(C(F)(F)F)c1 | ? | / | -14.0%[46.1 µM] | /
CN1CCN(CC#Cc2ccccc2)CC1CCO (stereo unspecified) | 26.1% | -1.5 | -22.0% | -2.0
N#C/C(=C\c1cn(-c2ccccc2)nc1-c1cc2ccccc2o1)c1nc2ccccc2[nH]1 | 13.2% | 46.1* | ? | 120.6*
O=C(CCSc1ccccc1)N1CCOCC1 | -30.0%[46.1 µM] | 34.8* | -7.4% | 80.4*
CN=c1sc(C(=O)Nc2cccc(Cl)c2)cc(=O)n1C | ? | -1.7 | ? | -16.6
COc1ccc(N(CC(=O)Nc2ccccc2C)S(=O)(=O)c2ccccc2[N+](=O)[O-])c(OC)c1 | -23.7%[46.1 µM] | -1.4 | ? | 11.1
CCc1sc(C(=O)NC2CCN(C)CC2)cc1Br | ? | -1.1 | -21.3% | -2.1
CC(C)C(=O)Nc1cc(C(F)(F)F)ccc1-n1ccnc1 | / | -3.5 | / | -15.4
CCOC(=O)c1ccc(NC(=S)Nc2cccc(C)n2)cc1 | ? | 0.8 | ? | -7.6
CCOc1ccc(/C=C/C(=O)c2c(O)c3ccccc3oc2=O)cc1 | 10.2% | -2.0 | 10.1% | -7.5
COc1ccc(/C=C/C(=O)OCCC(C)C)cc1 | / | 33.7* | / | 104.9*
Cc1cc2c(cc1C)C(c1ccccc1OC(C)C)CC(=O)N2 (stereo unspecified) | 1µM* | -1.1 | ? | -4.2
COc1cc(C(=S)N2CCOCC2)cc(OC)c1OC(=O)c1cccc(C)c1 | / | -1.6 | / | -11.4
Cc1nc([N+](=O)[O-])c(Sc2nc3ccc([N+](=O)[O-])cc3[nH]2)n1Cc1ccccc1 | 16.2% | -1.6 | 5.6% | -5.2
CS(=O)(=O)c1ccccc1-c1nnc(-c2ccc(Cl)cc2)o1 | 2.9%[46.1 µM] | 19.1* | 12.9% | 63.5*
O=S1(=O)c2cccc3cccc(c23)N1CCBr | ? | -3.4 | 7.6% | -13.0
COc1ccccc1Nc1nc2ccccc2n1C | / | 30.5* | / | 66.1*
CN(c1ccc(Cl)cc1)S(=O)(=O)c1nnc(NC(=O)C2CCCCC2)s1 | / | / | 3.4%[46.1 µM] | /
SMILES | MARV entry inh | CHX counter | LASV entry inh | Shiga toxin inh
COc1ccccc1CN(Cc1cc2cc(C)cc(C)c2[nH]c1=O)Cc1nnnn1CC1CCCO1 (stereo unspecified) | 10.3µM* | -3.0 | ? | -10.4
C=CCN1C(=O)/C(=C/c2cc(C)n(-c3ccccn3)c2C)C(=O)NC1=S | -22.3% | -3.1 | 0.9% | -10.1
C/[N+]([O-])=C/c1c(OCc2ccccc2)ccc2ccccc12 | / | 3.9 | / | 32.0
COc1ccc(Cl)cc1NC(=O)CN1C(=O)CC(C)S(=O)(=O)c2ccccc21 (stereo unspecified) | 3.3%[14.2 µM] | 6.7 | 3.0% | 26.2
COc1cnc(-c2ccccn2)nc1Oc1ccc(Cl)cc1 | -13.4% | 19.9 | -10.4% | -8.0
Cc1cnc(NC(=O)c2cc3c(s2)CCCC3)s1 | ? | 40.4* | ? | 60.6*
Cc1ccc(C(=O)N/C(=C\c2ccc(-c3ccc(Cl)cc3)o2)C(=O)NCCCN(C)C)cc1 | 6.31µM* | -21.0 | ? | -17.7
O=C(N/N=C/c1cn(-c2ccccc2)nc1-c1cc2ccccc2o1)c1cccnc1 | ? | 52.5* | ? | 106.0*
CCOc1ccc(CN(C(=O)c2cc3ccccc3oc2=O)C2CCS(=O)(=O)C2)cc1 (stereo unspecified) | 11.6% | 68.3* | ? | 110.5*
Cc1ccc(NS(=O)(=O)c2ccc(-c3ccc(=O)[nH]n3)o2)cc1N(C)C | 3.9%[46.1 µM] | 44.4* | 4.3%[46.1 µM] | 60.1*
Cc1nc(Nc2ccc(Cl)cc2Cl)sc1C(=O)Nc1ccccc1 | ? | -1.2 | -14.7% | -7.1
CCc1ccc(NC(=O)CSC2=Nc3ccccc3C3=NC(CC(=O)NCc4ccccc4)C(=O)N23)cc1 (stereo unspecified) | / | / | 0.5%[46.1 µM] | /
O=C(O)CCn1c(SCc2ccccc2)nc2ccccc21 | -1.0% | 8.8 | 7.0% | 22.9*
C=CCNC(=O)/C=C/c1c(F)cccc1Cl | ? | 28.6* | 8.5% | 57.0*
O=C(NC(=O)c1ccc(Cl)cc1)Nc1ccc(-c2cnco2)cc1 | 1.7% | -1.2 | / | -8.8
Cc1ccc(/C=C/c2onc(C)c2S(=O)(=O)N2CCC(C(=O)N3CCC(N(C)C(C)C)CC3)CC2)cc1 | / | / | -28.8%[46.1 µM] | /
COc1ccccc1-c1cc(C(=O)NCCc2ccccc2)no1 | ? | 53.8* | ? | 147.0*
N#CCC(=O)N/N=C/c1ccc(N2N=C(c3ccccc3)CC2c2ccccc2)cc1 (stereo unspecified) | -14.7%[46.1 µM] | 10.4* | -22.1%[46.1 µM] | 2.4
COc1cc(CC(=O)N(c2ccccc2)c2nc(C)cs2)cc(OC)c1OC | 5.5%[46.1 µM] | -1.7 | 0.3% | -13.5
Nc1c(C(=O)N2CCOCC2)sc2nc3c(cc12)CCCC3 | ? | 17.6* | ? | 20.6
COc1ccccc1N1CCN(/N=C/c2cccc(OC)c2O)CC1 | / | 10.6 | / | 2.6
COc1ccc(OCC(=O)O/N=C(\N)c2ccc(OC)cc2)cc1 | ? | 8.0 | ? | 24.9
Cc1cc2c(=O)n(C)c(SCC(=O)Nc3ccccc3C)nc2s1 | -2.0%[46.1 µM] | / | -21.2% | /
COc1cccc(C2/C(=C(/O)c3ccc4c(c3)CC(C)O4)C(=O)C(=O)N2CC2CCCO2)c1 (stereo unspecified) | / | -1.5 | / | -7.7
O=[N+]([O-])c1ccccc1/C=N\N1CCN(Cc2ccccc2Cl)CC1 | / | 15.6* | / | 15.3
SMILES | MARV entry inh | CHX counter | LASV entry inh | Shiga toxin inh
O=C(Nc1ccc(Cl)c([N+](=O)[O-])c1)c1ccc2c(c1)OCCO2 | ? | 33.2* | 3.9% | 61.9*
CCc1ccc(/C=C2\SC(=S)N(CCCC(=O)Nc3ccccn3)C2=O)cc1 | ? | -5.8 | 11.2µM* | -22.9
Cc1ccc(NCc2nnc3n2CCCCC3)cc1Cl | / | / | -8.6%[46.1 µM] | /
Cc1nn(C(C)C(=O)NC2CC2)c(=O)c2nn(-c3ccccc3)c(C)c12 (stereo unspecified) | 8.2%[46.1 µM] | -6.3 | 50.6%[46.1 µM] | -5.8
Cc1ccc(C2C(C(=O)c3cccs3)=C(O)C(=O)N2c2ccc(S(N)(=O)=O)cc2)cc1 (stereo unspecified) | 3.4% | 24.5* | 9.2% | 40.4
C/C(=N/NC(=O)c1ccccc1)C(=O)O | 12.1%[46.1 µM] | 41.7* | 10.8% | 73.6*
O=C(O)CC/C(=N/NC(=O)c1cccs1)c1ccccc1 | ? | 77* | ? | 24*
O=C(CC1C(=O)NCCN1CC1CCCCC1)NCCCN1CCOCC1 (stereo unspecified) | -3.4% | -0.4 | 4.2% | -5.5
Cc1nn2c(c1-c1ccc(Cl)cc1)N=C(c1ccco1)CC2c1ccccc1 (stereo unspecified) | ? | 7.8 | ? | 16.3
CC(C)(C)N=C1NC(=NC(C)(C)C)c2ccccc21 | 14.6µM* | -1.0 | ? | -2.3
O=C1NC(=O)/C(=C\c2ccc(Oc3ccc([N+](=O)[O-])cn3)cc2)S1 | / | 34* | / | 42*
CCN1CCN(CCCNC(=O)Cn2c(-c3cccs3)cc3cc(F)ccc32)CC1 | / | / | -29.0%[46.1 µM] | /
COc1ccc(/C=N/Nc2nncc3ccccc23)c(OC)c1 | ? | 51.0* | ? | 105.8*
